TSHR antagonist: Antagonists of the Thyroid Stimulating Hormone Receptor: HTS campaign; activity change, negative = inhibition, % at 11.5 µM; 330,000 tested, 0.2% active; TSHR-expressing cells, TSH-stimulated cAMP HTRF, 2 h; active compounds read low; Thyrotropin receptor (Homo sapiens), P16473;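 active means activity change below a set negative limit, meaning inhibition stronger than a set level, cut at about -70% in these data; inconclusive means activity change between two set negative limits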
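Inhibition of cAMP made by TSHR-expressing cells under TSH stimulation (4nM final, EC80; 2 h, 37 deg C) is quantified with a one-step lysis HTRF kit, anti-cAMP cryptate versus cAMP-d2.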
FBPA coupling cs: qHTS Assay for Inhibitors of Fructose-1,6-bisphosphate Aldolase from Giardia Lamblia: Coupling assay counterscreen. coupling enzyme system counterscreen, AmpLite Red fluorescence. 290,000 tested, 0.67% active. AID 2472, 2010. activity change, negative = inhibition, % at 58.2 µM, hits read low; in the data active means activity change below about -30%
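Fluorescence at 525 nm excitation and 598 nm emission measured inhibition of the coupled detection system without aldolase. Compounds (at 57.5 uM final) were preincubated 10 min at room temperature with coupling enzyme reagent before a 20 min substrate/AmpLite Red step.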
Gal4-VP16 FLuc: VP16 counterscreen qHTS for inhibitors of ROR gamma transcriptional activity; Drosophila S2 Gal4-VP16 UAS-luciferase, luminescence, 20 h; Potency, µM (titrated, usually from 53.6 µM), actives largely listed as inhibitors; 310,000 tested, 3.5% active;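 further: Gal4-VP16 expression switched on by copper sulfate through the metallothionein promoter; nearly all actives have a fitted effect of over 50% in size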
RORg inh: qHTS for inhibitors of ROR gamma transcriptional activity; AID 2551, 2010; Nuclear receptor ROR-gamma (Mus musculus), P51450; Potency, µM (highest dose often 53.6 µM), hits mostly inhibitors; 310,000 tested, 5.4% active; Drosophila S2 Gal4-RORgamma UAS-luciferase reporter, 20 h; further: nearly all actives have a fitted effect of over 60% in size
Target sequence (P51450 whole entry, looked up, the tested form may be a part): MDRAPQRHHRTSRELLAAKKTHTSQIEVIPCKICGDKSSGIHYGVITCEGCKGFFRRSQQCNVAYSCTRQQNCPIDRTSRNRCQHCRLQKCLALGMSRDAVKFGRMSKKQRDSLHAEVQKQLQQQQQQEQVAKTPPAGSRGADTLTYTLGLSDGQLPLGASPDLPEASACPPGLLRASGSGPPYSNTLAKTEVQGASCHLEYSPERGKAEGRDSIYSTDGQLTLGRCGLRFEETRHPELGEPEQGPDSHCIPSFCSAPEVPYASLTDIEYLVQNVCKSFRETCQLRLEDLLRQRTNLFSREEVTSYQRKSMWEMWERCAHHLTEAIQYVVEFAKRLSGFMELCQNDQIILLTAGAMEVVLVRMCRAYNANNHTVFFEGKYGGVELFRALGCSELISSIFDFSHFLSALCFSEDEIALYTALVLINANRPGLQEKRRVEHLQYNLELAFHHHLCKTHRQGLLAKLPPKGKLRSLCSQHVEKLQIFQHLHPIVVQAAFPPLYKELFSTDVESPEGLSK
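Luciferase reporter read in Schneider cells carrying Gal4-RORγ (mouse) and UAS-Photinus luciferase; cells given compound 1 h before 700 uM copper sulfate induction, then incubated 20 h at ambient temperature.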
ELG1 DNA repair: qHTS screen for small molecules that inhibit ELG1-dependent DNA repair in human embryonic kidney (HEK293T) cells expressing luciferase-tagged ELG1; Potency, µM (highest dose often 46.1 µM), hits mostly inhibitors; 330,000 tested, 2.3% active; HEK293T ELG1-luciferase reporter, luminescence, 16 h; DNA damage induced by 5-fluorouridine; AID 504467, 2011; further: nearly all actives have a fitted effect of over 55% in size
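Cells (2,000 per well) received 5-fluorouridine plus test compound or DMSO and were incubated 16 hr at 37 °C, 5% CO2. Luciferase activity was read by luminescence 30 min after ONE-Glo addition; signal suppression marked inhibition of damage-induced ELG1 function.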
Of the large screens only hits and unclear results are named; the others gave an inactive call. Hits are enriched below; roughly 8% of the tested compounds scored in any of these assays. Unless noted, the call rests on the fitted dose curve; in most records, active means well fitted curve in the direction sought with a large enough effect; inconclusive means small, poorly fitted or top-dose-only effect, or another doubt; inactive means no such curve, though single readings can be large; an effect the other way counts as inactive or inconclusive.

COc1ccc2nc(N)sc2c1	ELG1 DNA repair inconclusive
CCCCC1NC(=S)N(C2CCCCC2)C1=O (stereo unspecified)	Gal4-VP16 FLuc inconclusive, RORg inh 12.6µM
COc1cccc(/C=N/NC(=O)CSc2ccccc2C)c1O	Gal4-VP16 FLuc 0.79µM, RORg inh 0.71µM
Cc1ccc(C(=O)NC(=S)Nc2ccc(S(=O)(=O)N(C)c3ccccc3)cc2)cc1	Gal4-VP16 FLuc inconclusive, RORg inh 7.1µM, ELG1 DNA repair inconclusive
COc1cc(Cl)ccc1OCc1cc(C(=O)N2C[C@]3(C)C[C@H]2CC(C)(C)C3)no1	Gal4-VP16 FLuc inconclusive, ELG1 DNA repair inconclusive
COc1ccccc1N1CCN(C(=O)CSc2ncccc2-c2nc3ccccc3[nH]2)CC1	ELG1 DNA repair inconclusive
COc1ccccc1N1CCN(C(c2cc3cc(C)ccc3[nH]c2=O)c2nnnn2C2CCCC2)CC1 (stereo unspecified)	RORg inh inconclusive, ELG1 DNA repair inconclusive
COc1ccc(-c2nc(NC3=NCCCCC3)sc2C)cc1	RORg inh 10µM
COc1ccc(/C=C/C(=O)Nc2cc(C)nn2-c2nc3ccccc3n2Cc2cccc([N+](=O)[O-])c2)cc1	ELG1 DNA repair inconclusive
CCCC(=O)Nc1ncnc2c1ncn2[C@@H]1O[C@H]2COP(=O)(O)O[C@@H]2[C@@H]1OC(=O)CCC	none (no result: TSHR antagonist, ELG1 DNA repair)
CCN(CC)S(=O)(=O)c1cccc(C(=O)OCC(=O)NCCN2C(=O)CSC2=O)c1	none (no result: FBPA coupling cs, Gal4-VP16 FLuc, RORg inh)
CCn1ncc(C2=NOC(C(=O)Nc3c(C)nn(Cc4ccc(F)cc4)c3C)C2)c1C (stereo unspecified)	ELG1 DNA repair 15µM
Cc1cccc(/C=C(\c2nc3ccccc3[nH]2)S(=O)(=O)c2ccccc2)c1	RORg inh inconclusive, ELG1 DNA repair 12µM
CC(NC(=O)CCSCc1ccccc1F)c1ccccc1 (stereo unspecified)	Gal4-VP16 FLuc inconclusive, ELG1 DNA repair inconclusive
O=C(COc1ccccc1Cl)Nc1cccc(S(=O)(=O)N2CCCC2)c1	ELG1 DNA repair inconclusive (no result: FBPA coupling cs, Gal4-VP16 FLuc, RORg inh)
Fc1cc(F)c(F)c(SCn2cc(Br)cn2)c1F	none (no result: FBPA coupling cs, Gal4-VP16 FLuc, RORg inh)
C/C(=N\NC(=O)c1c[nH]c2ccccc12)c1ccccn1	Gal4-VP16 FLuc inconclusive, RORg inh 3.5µM, ELG1 DNA repair inconclusive
CCc1nn(C(CC)C(=O)NCCc2ccc(OC)cc2OC)c(=O)c2cc3occc3n12 (stereo unspecified)	none
c1csc(-c2cn3ccc4ccccc4c3n2)c1	Gal4-VP16 FLuc inconclusive, ELG1 DNA repair 16µM
Cc1ccc(NC(=O)COc2ccccc2C(=O)Nc2ccccc2)cc1Cl	ELG1 DNA repair 16µM
Cn1c(-c2ccc(F)cc2)cnc1SCC(=O)N1CCCCC1	Gal4-VP16 FLuc inconclusive, RORg inh 10µM, ELG1 DNA repair inconclusive
CC1CC(C)(C)NC(=S)N1CCCC(=O)Nc1ccc(Br)cc1 (stereo unspecified)	Gal4-VP16 FLuc inconclusive, RORg inh 4µM
CC(C)[C@H](NC(=O)C1CCN(S(=O)(=O)c2ccc(F)cc2)CC1)C(=O)NCc1ccco1	none (no result: FBPA coupling cs)
CCOc1ccc(CCNC(=O)c2ccc3c(=O)n4c(nc3c2)CCCCC4)cc1	ELG1 DNA repair 16.4µM
Cc1nc2ccccc2c(=O)n1Cc1ccco1	none
CC1CCN(CCc2nc3cc(NC(=O)COc4ccc([N+](=O)[O-])cc4)ccc3n2C)CC1	none (no result: FBPA coupling cs)
CCOc1ccc(C(=O)NCc2ccco2)cc1OC	RORg inh inconclusive
O=C1/C(=C/c2cccs2)NC(=S)N1C1CC1	Gal4-VP16 FLuc inconclusive, RORg inh 7.08µM
CCN1CSC(=S)N(Cc2ccc(OC)cc2)C1	Gal4-VP16 FLuc 13µM, RORg inh 14µM
COc1cccc(Oc2cn[nH]c2-c2ccc(O)cc2O)c1	Gal4-VP16 FLuc inconclusive, RORg inh inconclusive, ELG1 DNA repair inconclusive
Cc1oc2cc3oc(=O)c(CCC(=O)NCCCn4ccnc4)c(C)c3cc2c1C	none
O=S(=O)(c1cccc(S(=O)(=O)N2CCCC2)c1)c1cccc(S(=O)(=O)N2CCCC2)c1	ELG1 DNA repair 21µM
Cc1cc2c(NC3CCCCC3)ncnc2s1	Gal4-VP16 FLuc 13µM, RORg inh inconclusive
CCc1ccc(/C=C2\Oc3cc(OS(C)(=O)=O)ccc3C2=O)cc1	none
C[C@@H]1CCC(=O)N(CC[C@H](Oc2ccccc2)c2ccccc2)CC1	none
COc1ccc([C@H]2CC(=O)C=C(c3ccc4cc[nH]c4c3)C2)cc1	ELG1 DNA repair inconclusive (no result: FBPA coupling cs, Gal4-VP16 FLuc, RORg inh)
O=[N+]([O-])c1ccc(Sc2nnnn2-c2ccccc2)nc1	Gal4-VP16 FLuc inconclusive, RORg inh 3.5µM, ELG1 DNA repair inconclusive
Cn1nnnc1Sc1ncnc2scc(-c3cc4ccccc4o3)c12	ELG1 DNA repair 21µM (no result: FBPA coupling cs, Gal4-VP16 FLuc, RORg inh)
COC(=O)N1C(=O)[C@](c2ccccc2)(C2CCCCC2)N1C(=O)OC	Gal4-VP16 FLuc inconclusive
c1ccc(-c2csc(Nc3nc(N4CCOCC4)nc(N4CCOCC4)n3)n2)cc1	ELG1 DNA repair 5.8µM
CC1CCN(Cc2c(O)ccc3c(=O)c(-c4nc5ccccc5s4)c(N)oc23)CC1	none
NNc1nnc2c3cc(F)ccc3n(Cc3ccccc3)c2n1	ELG1 DNA repair 9.2µM
CCOc1ccc(OCC(=O)Nc2nccs2)cc1	RORg inh 12.6µM, ELG1 DNA repair inconclusive
O=C(N/N=C/c1cccnc1)c1ccccc1OCc1cccc(Br)c1	ELG1 DNA repair 21µM
c1ccc(CC2CCN(c3nnnn3-c3ccccc3)CC2)cc1	none
C/C(=N\NC(=O)c1nc2ccccn2c1C)c1cc2ccccc2o1	Gal4-VP16 FLuc inconclusive, RORg inh 13µM
CCCc1cc(C(=O)Nc2cnn(Cc3ccc(F)cc3)c2)no1	ELG1 DNA repair inconclusive
Nc1ncnc(Sc2ccc(Cl)cc2)c1[N+](=O)[O-]	ELG1 DNA repair inconclusive
S=c1[nH]nc(COc2ccccc2)n1C1CCCCC1	Gal4-VP16 FLuc 3.98µM, RORg inh 1.78µM
Cc1cccc(-n2c(-c3ccco3)n[nH]c2=S)c1	Gal4-VP16 FLuc inconclusive, RORg inh 11µM
Fc1ccc(CNC(=S)Nc2ccc(OC(F)F)cc2)cc1	Gal4-VP16 FLuc inconclusive, RORg inh 11µM
COc1ccc(/C=C/C(=O)OCC(=O)NC2CCCC2)cc1	none (no result: FBPA coupling cs, Gal4-VP16 FLuc, RORg inh)
CCOC(=O)c1sc(-c2ccccc2)cc1NC(=O)Nc1ccc([N+](=O)[O-])cc1	ELG1 DNA repair 6.5µM
